One test concerns T1, TRKA.
T1 construct: gene NTRK1

Test [1] relates to TYK2(JH2domain-pseudokinase).
Test [2] has as its system TYK2(JH1domain-catalytic).
In another test the test system is T2, TRKC.
T2 construct: gene NTRK3

In a further test the test system is T3, TIE2.
T3 construct: gene TEK

Bounds are passed on as bounds.

In general, Kd refers to the concentration at which binding is half-saturated. A lower Kd goes with higher affinity.
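Also: kd values determined as follow-up on hits from a single-replicate KINOMEscan panel screen.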

`Cl.O=S(=O)(c1cccc(F)c1)c1ccc(Nc2ncnc3cc(Br)sc23)cc1Cl` [GSK306886]: the Kd in the test on SRPK1 was greater than 10000 nM.
Take `CC(=O)Nc1n[nH]c2ncc(-c3ccccc3)cc12` [SB-548492]: the dissociation constant (Kd) in the test on TRKA came to 2500 nM; in test [1] it was 580 nM.
Molecule `O=C(c1ccc(-c2cc(-c3c[nH]nc3-c3ccccn3)ccn2)cc1)N1CCCC1` [GW792479] displayed a Kd in the test on TGFBR1 of 170 nM.
`c1ccc(-c2ccc3c(-c4ccnc(Nc5ccc6c(c5)OCCO6)n4)cnn3n2)cc1` [GW818941] returned a Kd in the test with STK16 of 620 nM.
Take `Fc1ccc(Nc2nccc(-c3c(-c4ccc(Cl)cc4)nn4ncccc34)n2)cc1F` [GW829058]: the dissociation constant Kd in the test with TNIK and in the test with ULK2 was greater than 10000 nM each time.
In turn, `C[C@@H]1CCN(C(=O)CO)C[C@@H]1N(C)c1ncnc2[nH]ccc12` showed a Kd in [2] of 110 nM. In other words, the sub-micromolar range.
Molecule `COc1ccc(-c2oc3ncnc(N)c3c2-c2ccc(OC)cc2)cc1` [SB-589132] came in with an equilibrium dissociation constant (Kd) in test [1] of 1600 nM.
`CN1c2ccc(-c3ccc(C(=O)NCCO)cc3)cc2-c2[nH]ncc2S1(=O)=O`: binding in [1] was put at a Kd of 130 nM.
For `Cl.Cl.c1ccc(-c2cc3ccncc3cc2OC2CCNCC2)cc1` [GSK1122999], the Kd in the test on STK33 and with STK36 was greater than 10000 nM each time.
As for `CCC(CC)(CC)n1cnc2c(N)ncnc21` [SKF-97620], the Kd in the test with TNIK is greater than 10000 nM.
`Cn1cc(-c2ccc3c(c2)CCN3C(=O)Cc2cccc(C(F)(F)F)c2)c2c(N)ncnc21` [GSK2606414]: the equilibrium dissociation constant (Kd) in the test on SRPK3 was greater than 10000 nM.
Consider `Clc1ccc(-c2cc(-c3c[nH]nc3-c3ccccn3)ccn2)cc1` [GW681251], for which the values for the dissociation constant (Kd) in the test with TGFBR2, in the test with TNIK and with TRKC were 530 nM, 390 nM and greater than 10000 nM, respectively.
`CC(C)N1CCC(n2cnc(-c3ccc(F)cc3)c2-c2ccnc(N)n2)CC1` [SB-223132] had a dissociation constant Kd in the test on TIE2 greater than 10000 nM.
In the test with TEC, `Cc1ccc(O)cc1Nc1cc(C(F)(F)F)nc2ccc(-c3ccncc3)cc12` [GW630823] displayed an equilibrium dissociation constant (Kd) greater than 10000 nM.
For `FC(F)(F)c1ccc(-c2cc(-c3c[nH]nc3-c3ccccn3)ccn2)cc1` [GW599550], the equilibrium dissociation constant (Kd) in the test with TGFBR1 stood at 220 nM.
In turn, `Cc1ccc(C)c(NC(=O)NCCNc2ccnc(Nc3ccc(F)cc3)n2)c1` [GSK1379878] yielded a Kd with STK16 greater than 10000 nM.
The molecule `Cn1ccc2ncnc(Nc3ccc(Oc4cccc(Cl)c4)c(Cl)c3)c21` registered a Kd in the test on TEC greater than 10000 nM.
In the test with STK36, `CCc1nc(-c2cccc(N(C)S(=O)(=O)c3ccccc3)c2)c(-c2ccnc(Nc3ccc(N4CCN(C(C)=O)CC4)nc3)n2)s1` [GSK1645895] returned a Kd of 56 nM.
Regarding `CCCc1ccc(S(=O)(=O)NC2CCN(c3ccnc(Nc4ccc(OC)cc4)n3)C2)cc1` (stereo not drawn) [GSK1379737], the equilibrium dissociation constant (Kd) in the test with ULK1 is greater than 10000 nM.
The molecule `CC(C)(C)OC(=O)NC1CCCN(c2cc(-c3ccc4c(N)n[nH]c4c3)nc(N)n2)C1` (stereo not drawn) [GSK2286096] displayed a dissociation constant Kd in the test with TSSK3 greater than 10000 nM.
Take `O=C(Nc1ccccc1)Nc1ccc(Oc2ccc3nccn3n2)cc1`: the equilibrium dissociation constant (Kd) in the test on TNNI3K was greater than 10000 nM.
Molecule `Nc1n[nH]c2nnc(-c3ccccc3)cc12` [SB-517389] gave a Kd in the test on TSSK3 greater than 10000 nM.
In the test with TNIK, `Nc1nc(-c2cccnc2)c(-c2ccnc3ccccc23)s1` [GW684083] returned a Kd greater than 10000 nM.
With `CS(=O)(=O)CCNCc1nc(-c2ccc3ncnc(Nc4ccc(OCc5cccc(F)c5)c(Cl)c4)c3c2)cs1.Cl` [GW583340], the Kd in the test with TESK1 and in the test with TXK was greater than 10000 nM each time.

The values are drawn from publication PMC5540273 (PLoS ONE, 2017).
